Whole data set: some 140,000 sequences, median “enrichment ratio after two sorts for PhoP signalling” near 0, cut for the highest 2% near 11. This excerpt belongs to a sample that is enriched for the highest values.
B1: PhoQ; a variant is named by its letters at X, in order, P23837 (parent)
chain: MKKLLRLFFPLSLRVRFLLATAAVVLVLSLAYGMVALIGYSVSFDKTTFRLLRGESNLFYTLAKWENNKLHVELPENIDKQSPTMTLIYDENGQLLWAQRDVPWLMKMIQPDWLKSNGFHEIEADVNDTSLLLSGDHSIQQQLQEVREDDDDAEMTHSVAVNVYPATSRMPKLTIVVVDTIPVELKSSYMVWSWFIYVLSANLLLVIPLLWVAAWWSLRPIEALAKEVRELEEHNRELLNPATTRELTSLVRNLNRLLKSERERYDKYRTTLTDLTHSLKTPLXXLQXXLRSLRSEKMSVSDAEPVMLEQISRISQQIGYYLHRASMRGGTLLSRELHPVAPLLDNLTSALNKVYQRKGVNISLDISPEISFVGEQNDFVEVMGNVLDNACKYCLEFVEISARQTDEHLYIVVEDDGPGIPLSKREVIFDRGQRVDTLRPGQGVGLAVAREITEQYEGKIVAGESMLGGARMEVIFGRQHSAPKDE

Variants of: B1
Assay: enrichment ratio after two sorts for PhoP signalling (ratio (wild type AVST 3.29)); higher = more functional
Settings: with PhoP (E. coli)

Row | Variant | enrichment ratio
1 | ADHN | ≤ 0.25
2 | ALCG | 4.5
3 | WHCL | ≤ 0.25
4 | SADG | ≤ 0.25
5 | LGIQ | ≤ 0.25
6 | ADMC | 2.74
7 | INIV | ≤ 0.25
8 | ANMG | ≤ 0.25
9 | ANMS | 11.6
10 | INMV | 24.2
11 | AWVV | ≤ 0.25
12 | AEVV | 14.7
13 | ANMC | 22.9
14 | AIMC | ≤ 0.25
15 | INCV | ≤ 0.25
16 | ANQF | 1.01
17 | ADVV | 8.21
18 | HRGK | ≤ 0.25
19 | GKTM | 1.84
20 | IPYY | ≤ 0.25
21 | KKIV | ≤ 0.25
22 | GAYK | ≤ 0.25
23 | LLMQ | ≤ 0.25
24 | HFHH | ≤ 0.25

Row | Variant | enrichment ratio
25 | ATFM | ≤ 0.25
26 | ANMI | 26.5
27 | ANLW | 9.25
28 | TRVV | 14.5
29 | ANVA | 3.53
30 | AIVV | 10
31 | QRVV | ≤ 0.25
32 | ANMR | 5.84
33 | ANLS | 12
34 | ANLA | 5.31
35 | AHVV | ≤ 0.25
36 | ANVV | 11.6
37 | HRVV | ≤ 0.25
38 | QRFS | ≤ 0.25
39 | DWEC | ≤ 0.25
40 | RQRD | ≤ 0.25
41 | NCDF | ≤ 0.25
42 | HLKR | ≤ 0.25
43 | RGHG | ≤ 0.25
44 | TPEY | ≤ 0.25
45 | SLIG | ≤ 0.25
46 | YMIK | ≤ 0.25
47 | RLMY | ≤ 0.25
48 | KLYR | ≤ 0.25

Row | Variant | enrichment ratio
49 | TNMC | 35.5
50 | MNMC | 3.1
51 | AKMS | 3.84
52 | ATMS | 6.27
53 | AIMS | 14.3
54 | LNMC | 7.24
55 | ALVT | 1.4
56 | ANMV | 19.1
57 | AKVT | 12.6
58 | ANMW | ≤ 0.25
59 | AAVT | 2.41
60 | ANMD | ≤ 0.25
61 | FEGD | ≤ 0.25
62 | YPGN | ≤ 0.25
63 | WAKM | ≤ 0.25
64 | PMHP | ≤ 0.25
65 | ALWL | ≤ 0.25
66 | HRYP | ≤ 0.25
67 | YHPC | ≤ 0.25
68 | LYDW | ≤ 0.25
69 | VILC | 0.339
70 | DWCS | ≤ 0.25
71 | ANND | ≤ 0.25
72 | ADVT | ≤ 0.25

Row | Variant | enrichment ratio
73 | ANVT | 15
74 | HFIY | ≤ 0.25
75 | MIKG | ≤ 0.25
76 | KCMF | ≤ 0.25
77 | SCMA | 15.7
78 | SCMW | 6.03
79 | SCMF | 12.3
80 | SCMG | 25.9
81 | SCMV | 9.09
82 | SCVG | 5.95
83 | SCHF | ≤ 0.25
84 | SIMA | 4.54
85 | SCIG | 3.69
86 | TYMA | 1.56
87 | SCMI | 27.9
88 | WPNL | ≤ 0.25
89 | ERAD | ≤ 0.25
90 | SRLT | ≤ 0.25
91 | KMYN | ≤ 0.25
92 | IRST | ≤ 0.25
93 | LAMD | ≤ 0.25
94 | FSHH | ≤ 0.25
95 | WVRL | ≤ 0.25
96 | YRGN | ≤ 0.25

Row | Variant | enrichment ratio
97 | TIYR | 2.57
98 | IKRH | ≤ 0.25
99 | VSMQ | 2.71
100 | GITE | ≤ 0.25
101 | GNAC | 12.5
102 | MNAC | 27.7
103 | GIYS | ≤ 0.25
104 | GYAC | ≤ 0.25
105 | LNAC | ≤ 0.25
106 | TNAC | 3.13
107 | GIAC | 11.8
108 | MNFC | ≤ 0.25
109 | PCAQ | ≤ 0.25
110 | DTYT | ≤ 0.25
111 | MFKP | ≤ 0.25
112 | SQVA | 4.56
113 | WPDN | ≤ 0.25
114 | HVPR | ≤ 0.25
115 | KKRG | ≤ 0.25
116 | QGVQ | ≤ 0.25
117 | APCH | ≤ 0.25
118 | SLLI | 7.62
119 | SLAS | 5.06
120 | SELA | 12.4

Row | Variant | enrichment ratio
121 | SELI | 24.6
122 | SELT | 20.5
123 | SYLI | 0.306
124 | SEWI | 3.57
125 | SEYI | 4.33
126 | KYLT | ≤ 0.25
127 | KYAS | ≤ 0.25
128 | SEDT | ≤ 0.25
129 | SEAS | 26.6
130 | WRRM | ≤ 0.25
131 | YYVL | ≤ 0.25
132 | IENI | ≤ 0.25
133 | GVPH | ≤ 0.25
134 | PCMW | ≤ 0.25
135 | GSWF | ≤ 0.25
136 | HSKP | ≤ 0.25
137 | WEQY | ≤ 0.25
138 | IRFS | ≤ 0.25
139 | MEVT | 27.6
140 | SFLY | 0.911
141 | KYLY | ≤ 0.25
142 | QEVT | ≤ 0.25
143 | SELY | 11.4
144 | SPLS | ≤ 0.25

Row | Variant | enrichment ratio
145 | SQVT | 5.85
146 | NEVT | ≤ 0.25
147 | SEVT | 16.8
148 | SLVT | 0.291
149 | SELS | 20.9
150 | KYLS | ≤ 0.25
151 | PENI | ≤ 0.25
152 | PNLE | ≤ 0.25
153 | DQCP | ≤ 0.25
154 | HGEI | ≤ 0.25
155 | SWKP | ≤ 0.25
156 | WESM | ≤ 0.25
157 | SPLY | ≤ 0.25
158 | STAA | 4.26
159 | SEAD | 5.48
160 | SPLD | ≤ 0.25
161 | SEET | 6.48
162 | SELD | 14
163 | STLY | 13.1
164 | SENT | 2.04
165 | KYLD | ≤ 0.25
166 | SEAA | 14.3
167 | SEAT | 13.6
168 | YTLY | 1.95

Row | Variant | enrichment ratio
169 | DWIM | ≤ 0.25
170 | NPSS | ≤ 0.25
171 | FFHH | 0.731
172 | TYSH | 1.78
173 | NQDR | ≤ 0.25
174 | LYHC | ≤ 0.25
175 | YVNL | ≤ 0.25
176 | RKNY | ≤ 0.25
177 | MNMF | ≤ 0.25
178 | FCKG | ≤ 0.25
179 | HKNI | ≤ 0.25
180 | HKCC | ≤ 0.25
181 | ANCC | 0.324
182 | TKNI | 13.3
183 | TKNH | 11.4
184 | HKNH | ≤ 0.25
185 | MKCC | ≤ 0.25
186 | TKCC | 13.1
187 | HNNH | ≤ 0.25
188 | TKNW | ≤ 0.25
189 | AKCC | 15.2
190 | HNCC | ≤ 0.25
191 | KKAH | ≤ 0.25
192 | LSQM | ≤ 0.25

Row | Variant | enrichment ratio
193 | NLVR | ≤ 0.25
194 | SGPQ | ≤ 0.25
195 | FWSM | ≤ 0.25
196 | VAFK | ≤ 0.25
197 | MYIN | ≤ 0.25
198 | EPPF | ≤ 0.25
199 | IMLD | ≤ 0.25
200 | KKNM | ≤ 0.25
201 | TKNM | 31.9
202 | HKNM | ≤ 0.25
203 | AQCC | 32.6
204 | NQCC | ≤ 0.25
205 | EQCC | ≤ 0.25
206 | TTTA | 5.71
207 | TTTI | 22.1
208 | YTTI | ≤ 0.25
209 | GVTI | 4.7
210 | ITTI | ≤ 0.25
211 | GTTI | 13.5
212 | PPTP | ≤ 0.25
213 | GSSI | 14.1
214 | RGSI | ≤ 0.25
215 | NISI | ≤ 0.25
216 | TGSI | 19.6

Row | Variant | enrichment ratio
217 | GQSI | ≤ 0.25
218 | GGSI | 12.3
219 | GSTG | ≤ 0.25
220 | GSSK | ≤ 0.25
221 | NGSI | ≤ 0.25
222 | MYCI | ≤ 0.25
223 | LDCF | ≤ 0.25
224 | DHSM | ≤ 0.25
225 | GYII | 0.285
226 | YTII | ≤ 0.25
227 | GTII | 13.8
228 | GNII | 8.44
229 | GGII | 1.19
230 | GCII | 18.2
231 | TMAK | 16.1
232 | NMAK | ≤ 0.25
233 | KMAN | ≤ 0.25
234 | KMAM | ≤ 0.25
235 | TMNM | 35
236 | TMPM | ≤ 0.25
237 | TMAM | 26.9
238 | KMNM | ≤ 0.25
239 | TMIM | ≤ 0.25
240 | TMAN | 18.9

Row | Variant | enrichment ratio
241 | DMAN | ≤ 0.25
242 | HAAK | ≤ 0.25
243 | HYTR | ≤ 0.25
244 | LWGW | ≤ 0.25
245 | NTYY | ≤ 0.25
246 | YIFC | ≤ 0.25
247 | CVCM | ≤ 0.25
248 | TMTM | 17.1
249 | TMWM | ≤ 0.25
250 | TMGM | 3.21
251 | TWYG | ≤ 0.25
252 | QEGF | ≤ 0.25
253 | QGFA | 1.27
254 | FFGF | ≤ 0.25
255 | QIHF | ≤ 0.25
256 | QGFF | 13.9
257 | QGGF | 18.4
258 | QIGF | 12.5
259 | FFFF | ≤ 0.25
260 | QPGF | ≤ 0.25
261 | LRWS | ≤ 0.25
262 | ITEW | ≤ 0.25
263 | ELKD | ≤ 0.25
264 | HCGH | ≤ 0.25

Row | Variant | enrichment ratio
265 | NAPY | ≤ 0.25
266 | CITI | ≤ 0.25
267 | CIFA | ≤ 0.25
268 | CICV | 0.57
269 | CIMV | 12.9
270 | CIWI | ≤ 0.25
271 | CITA | 12.4
272 | TNDF | ≤ 0.25
273 | YDRL | ≤ 0.25
274 | VIWT | ≤ 0.25
275 | WDYR | ≤ 0.25
276 | GTGM | 6.32
277 | GDCG | ≤ 0.25
278 | RIRE | ≤ 0.25
279 | QTDS | 8.33
280 | QTNY | 17.5
281 | QTDH | 29.3
282 | QTPM | ≤ 0.25
283 | QTNS | 0.432
284 | QEYL | 1.39
285 | QGDH | ≤ 0.25
286 | KSYL | ≤ 0.25
287 | QTGD | ≤ 0.25
288 | QSYL | 13.9

Row | Variant | enrichment ratio
289 | QTNL | 10.8
290 | QTGM | 12
291 | DLEK | ≤ 0.25
292 | IPTS | ≤ 0.25
293 | VIYV | ≤ 0.25
294 | KMFH | ≤ 0.25
295 | KSEQ | ≤ 0.25
296 | TVLM | 0.847
297 | KYWW | ≤ 0.25
298 | KESK | ≤ 0.25
299 | KVEK | ≤ 0.25
300 | KTHS | 0.436
301 | VEPK | ≤ 0.25
302 | QTWL | 21.9
303 | QTYI | 12.9
304 | QTYL | 12.8
305 | QTHF | 3.14
306 | QGYL | 9.62
307 | QTPA | ≤ 0.25
308 | FDYL | ≤ 0.25
309 | QGWL | 2.29
310 | QTRL | ≤ 0.25
